The entries come from a sample that favours hits as a whole.
GIRK2 act: Activates human GIRK2-containing potassium channels | P48051 | HEK293 GIRK2/NPY4 cells, thallium flux fluorescence | activation (% efficacy), % for hits at 37.5 µM | 34,000 tested, under 10 active | AID 1259324;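 active means primary screen hit, no activity in plain HEK293 cells, and in GIRK2-only cells above 5% efficacy rising with concentration; inactive means the rest, including fluorescent compounds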;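 further: efficacy is normalized control-subtracted fluorescence 15 s after thallium addition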
GluA2 TARP mod: GluA2-stargazin AMPA receptor complex modulation; O88602+P19491; HEK293 GluA2+stargazin, membrane potential dye (FDSS), glutamate EC50; hits were called plate by plate, in both directions; calls only at 30 µM; actives 3.5% (n = 40,000);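 active means any of four per-well response measures lying three or more SD from its plate-wide compound average, in either direction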
Target sequence (O88602 whole entry, looked up): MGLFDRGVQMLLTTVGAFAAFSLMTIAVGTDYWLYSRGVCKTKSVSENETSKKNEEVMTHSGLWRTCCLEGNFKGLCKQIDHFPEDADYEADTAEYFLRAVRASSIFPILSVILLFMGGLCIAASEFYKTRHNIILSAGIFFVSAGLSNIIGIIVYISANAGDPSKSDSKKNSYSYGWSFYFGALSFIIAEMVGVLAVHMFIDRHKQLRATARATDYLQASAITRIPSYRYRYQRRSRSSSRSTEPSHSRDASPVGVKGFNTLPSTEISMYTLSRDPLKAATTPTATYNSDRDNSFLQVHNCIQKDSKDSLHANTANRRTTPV
Target sequence (P19491 whole entry, looked up): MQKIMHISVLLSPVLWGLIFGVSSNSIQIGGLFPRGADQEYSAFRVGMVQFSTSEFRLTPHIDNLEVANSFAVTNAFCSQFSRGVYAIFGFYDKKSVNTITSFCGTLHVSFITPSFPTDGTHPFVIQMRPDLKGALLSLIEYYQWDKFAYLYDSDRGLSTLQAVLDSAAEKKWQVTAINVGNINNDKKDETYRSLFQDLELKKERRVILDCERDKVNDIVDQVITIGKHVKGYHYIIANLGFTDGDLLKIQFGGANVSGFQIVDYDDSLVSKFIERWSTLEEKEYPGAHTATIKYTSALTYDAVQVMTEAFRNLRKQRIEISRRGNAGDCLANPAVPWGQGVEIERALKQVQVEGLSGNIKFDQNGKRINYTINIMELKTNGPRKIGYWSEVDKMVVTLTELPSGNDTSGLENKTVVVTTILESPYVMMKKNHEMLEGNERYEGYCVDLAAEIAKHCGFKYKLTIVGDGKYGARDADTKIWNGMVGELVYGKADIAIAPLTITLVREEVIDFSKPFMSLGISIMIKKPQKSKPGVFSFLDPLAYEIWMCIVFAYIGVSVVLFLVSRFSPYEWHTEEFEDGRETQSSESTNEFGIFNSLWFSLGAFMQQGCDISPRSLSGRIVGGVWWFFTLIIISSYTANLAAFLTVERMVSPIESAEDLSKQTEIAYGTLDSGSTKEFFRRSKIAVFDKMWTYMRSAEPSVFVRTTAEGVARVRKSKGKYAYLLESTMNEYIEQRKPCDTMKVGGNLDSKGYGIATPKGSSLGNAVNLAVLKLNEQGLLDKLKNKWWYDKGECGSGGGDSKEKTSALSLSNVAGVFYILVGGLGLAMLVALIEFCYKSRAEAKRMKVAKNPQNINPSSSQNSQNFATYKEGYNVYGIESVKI
* hit, by the source's call; i = inactive; / = not tested or not shown; + = active, no number.

SMILES | GIRK2 act | GluA2 TARP mod
Cc1ccc(-c2nnc(CN3CCN(Cc4ccccc4)CC3)o2)cc1 | i | i
CSc1ccccc1NC(=O)c1cc2n(n1)C(C(F)(F)F)CC(c1ccco1)N2 (stereo not drawn) | / | i
O=C(O)CCN1CCN(Cc2ccccc2)CC1 | i | i
O=C(Nc1nc2ccccc2s1)c1ccc(=O)n(Cc2cccc([N+](=O)[O-])c2)c1 | i | i
Cc1ccc(C)c2sc(N3CCN(C(=O)C4CCCCN4S(C)(=O)=O)CC3)nc12 (stereo not drawn) | i | i
COc1ccc(Cl)cc1S(=O)(=O)Nc1ccc2c(c1)N(C(=O)C(C)(C)C)CC2 | i | +
Cc1cc(NC(=O)C(=O)NCC2CCN(C(C)C)CC2)c2ccccc2n1 | i | +
O=C(Cc1csc(Nc2ccccc2)n1)NCCc1c[nH]c2ccccc12 | i | +
O=C(Cc1cc(-c2ccc3c(c2)OCCO3)on1)NCc1ccccc1 | i | +
O=C(Nc1nc2ccc([N+](=O)[O-])cc2s1)c1ccc(S(=O)(=O)N2CCCCC2)cc1 | / | i
O=C(NCC(O)(c1ccccc1)C(F)(F)F)c1cccc(C(F)(F)F)c1 (stereo not drawn) | i | +
Cc1cc(N2CCC(Cc3ccccc3)CC2)nc(-n2cc([N+](=O)[O-])cn2)n1 | i | i
CCCNC(=O)CCCCn1c(=O)c2ccccc2n(CC(=O)Nc2ccc3c(c2)OCCO3)c1=O | / | i
Cn1cccc1C(CNC(=O)C(=O)NCc1ccc(F)cc1)N1CCOCC1 (stereo not drawn) | i | i
Cc1ccccc1C(=O)NCC(O)(c1ccccc1)C1CC1 (stereo not drawn) | / | i
COc1ccc(CCS(=O)(=O)NCC2CCN(C(=O)c3ccccc3F)CC2)cc1 | i | +
CCCN(CCC)C(=O)Cn1c(C2CC(=O)N(Cc3ccc(F)cc3)C2)nc2ccccc21 (stereo not drawn) | i | i
COc1cc2cc(CNc3ccccc3)c(=O)n(CC(=O)Nc3ccc(C)c(Cl)c3)c2cc1OC | / | i
O=C(Nc1c2c(nn1-c1ccc(Cl)cc1)CSC2)C(=O)N1CCCC1 | i | i
CCN1CCN(C(=O)c2cc(-c3ccccc3)nc3c2c(C)nn3C2CCS(=O)(=O)C2)CC1 (stereo not drawn) | i | /
O=C(Nc1cccc(-c2cnc3n2CCC3)c1)c1ccc(Br)o1 | i | +
O=C(CCCS(=O)(=O)c1ccc(Cl)cc1)Nc1ccc([N+](=O)[O-])cc1 | / | +
O=S(=O)(c1ccc(Cl)c(Cl)c1)N1CCN(CCO)CC1 | i | i
COc1ccccc1-c1coc2cc(OCc3ccc(F)cc3)ccc2c1=O | / | i
COc1cc(/C=C2\SC(=S)N(c3ccc(O)cc3)C2=O)cc(OC)c1OC | / | i
SMILES | GIRK2 act | GluA2 TARP mod
N=c1sc(/C=C2\C=Nc3ccccc32)c(O)n1-c1nccs1 | / | +
NS(=O)(=O)c1ccc(NC(=O)CN2C(=O)S/C(=C\C(=O)Nc3ccccc3)C2=O)cc1 | / | i
COc1cccc(COc2coc(C(=O)Nc3ccc(C)c(F)c3)cc2=O)c1 | i | i
Cc1ccc(S(=O)(=O)N(CC(O)CNCCC(=O)O)c2ccc(F)cc2)cc1 (stereo not drawn) | i | i
CCOC(=O)NCc1nc2ccccc2n1Cc1c(F)cccc1Cl | / | i
COc1cc(C)c(S(=O)(=O)N2CCC3(CC2)C(=O)N(C)C(=O)N3C)cc1C | i | i
Cc1ccc(S(=O)(=O)NC2CC(C)(C)NC(C)(C)C2)cc1 | / | i
O=C(NCCCc1ccccc1)N1CCN(CCn2cccn2)CC1 | i | i
COC(=O)CSc1ccnc2c1c(=O)n(C)c(=O)n2C | i | +
CC(C)CS(=O)(=O)NCC1(c2cccs2)CCOCC1 | i | i
COc1ccccc1OCC(O)CN1C(C)(C)CC(O)CC1(C)C (stereo not drawn) | i | i
COc1ccc(S(=O)(=O)N2CCN(c3ccc(Nc4ccncc4)nn3)CC2)cc1 | i | +
Cc1cccc(Cn2c(C3CC(=O)N(Cc4ccccc4)C3)nc3ccccc32)c1 (stereo not drawn) | / | +
COC(=O)CSc1nc(-c2ccc(F)cc2)cc(C(F)(F)F)n1 | / | +
COc1cccc(CNC(=O)C(=O)Nc2cc(C)ccc2OC)c1 | i | i
COc1ccc(/C=C\C(=O)Nc2nn(C)c3c2C(c2ccccc2)CC(=O)N3)cc1OC (stereo not drawn) | i | i
O=C(Nc1ccc2c(c1)CN(C(=O)c1ccccc1)CC2)C1CC(=O)N(c2ccc(F)cc2)C1 (stereo not drawn) | i | i
O=C(Cn1nc(S(=O)(=O)c2ccccc2)ccc1=O)Nc1ccc(Cl)cc1 | i | +
CC(C)S(=O)(=O)c1cccc(C(=O)Nc2ccccc2-c2nc3ccccc3s2)c1 | i | i
O=C(CCCn1c(SCc2cccc([N+](=O)[O-])c2)nc2ccccc2c1=O)N1CCCC1 | i | +
COc1ccc(-c2csc(NC(=O)c3cc(C)no3)n2)cc1OC | i | i
COc1ccc(C(=O)Nc2nnc(-c3ccc(C)cc3C)o2)cc1 | / | i
Cn1c(=O)c2cc(C(=O)N3CCN(C(=O)c4ccco4)CC3)sc2n(C)c1=O | i | i
CCNC(=O)c1sccc1S(=O)(=O)N1CCN(c2ccc(Cl)cc2)CC1 | i | /
Cc1nccn1-c1cc(NCCNC(=O)Cc2ccccc2)ncn1 | i | i
SMILES | GIRK2 act | GluA2 TARP mod
CC1CC(C)CN(S(=O)(=O)c2c(F)cccc2F)C1 (stereo not drawn) | / | +
CCN1CC(c2nc3ccccc3n2Cc2ccccc2)CC1=O (stereo not drawn) | / | i
O=C(Cc1cc(-c2ccc(Cl)cc2)on1)N1CCc2ccccc2C1 | i | i
O=C(Nc1nnc(Cc2ccc(Cl)s2)o1)c1cc2ccccc2oc1=O | i | /
COC(=O)c1ccc2[nH]c(C)cc(=O)c2c1 | i | i
COc1ccc(N2C(=O)CS(=O)(=O)C23C(=O)N(Cc2ccccc2C)c2ccccc23)cc1 (stereo not drawn) | / | +
CCc1cc(=O)[nH]c(SCc2nc(-c3ccc(SC)cc3)no2)n1 | i | i
O=C(Nc1ccc(N2CCCS2(=O)=O)cc1)Nc1ccc(Cl)c(Cl)c1 | i | +
O=C(Nc1nc2ccc([N+](=O)[O-])cc2s1)c1ccc(=O)n(Cc2ccccc2)c1 | i | +
COC(=O)c1ccc(C(=O)OC)c(NC(=O)Cc2cc(=O)oc3cc(C)ccc23)c1 | i | i
COc1ccc2nc(-c3ccc(C)c(NS(=O)(=O)c4ccc(C)c(C)c4)c3)cn2n1 | i | /
Cc1nnc2ccc(OCCNS(=O)(=O)c3ccc(OC(F)(F)F)cc3)nn12 | i | i
CC(=O)c1ccc(N2CCN(C(=O)c3ccc(Cn4c(=O)[nH]c5ccccc5c4=O)cc3)CC2)cc1 | i | i
COc1ccc(-n2nnnc2SC(C)C(=O)Nc2ccccc2OC)cc1 (stereo not drawn) | / | +
Cc1nc(Nc2cccc(F)c2)nc(N2CCOCC2)c1[N+](=O)[O-] | i | i
CCN1CCN(c2nc3c(c(=O)[nH]c(=O)n3C)n2CCCOc2ccccc2)CC1 | / | +
O=C(/C=C/c1cccc([N+](=O)[O-])c1)N(CCN1CCOCC1)c1nc2ccc(F)cc2s1 | / | +
